From PubChem BioAssay
IL1B secr inh – inhibitors of inflammasome signaling (IL-1 beta secretion); actives 4.7% (n = 360,000); AID 743279; THP-1 LPS/ATP IL-1B secretion, AlphaLISA, 16 h; active compounds read low; activity change, % at 57.5 µM; in the data active = activity change below about -50%; inconclusive = mostly about -30% to -49%
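THP-1 cells pretreated 1 hr with compounds (up to 57.5 uM final), then stimulated with LPS (250 ng/mL final) plus ATP (1.25 mM final); secreted IL-1B measured by AlphaLISA after 16 hr, decreased signal indicating inhibition.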
TDP1 cell CPT – DT40-hTDP1 cell growth loss with CPT | chicken DT40 Tdp1-/-;hTDP1 cells + 20 nM CPT, ATP luminescence, 48 h | Potency, µM (doses to about 46.2 µM), for the others: top-dose activity change, negative = growth inhibition, usual class: inhibitors | actives 12% (n = 420,000) | AID 686979; also: potency is read from the fitted curve at half-maximal effect; nearly all actives have a fitted effect of over 55% in size
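Chicken DT40 Tdp1-/- cells stably complemented with human TDP1 were seeded at 400 cells/well in medium containing 20 nM camptothecin, exposed to pin-transferred compounds, and grown at 37 °C for at least 48 hr. Viability was read as ATP luminescence.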
HT1080 IDH1KD tx – kills HT-1080 cells with IDH1 knockdown; HT-1080 IDH1 knockdown viability, ATP luminescence, 48 h; Potency, µM (doses to about 46.1 µM), inactives show at the highest dose activity, negative = toxicity, usual class: cytotoxic; actives 2% (n = 360,000); AID 686971;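 also: potency is read from the fitted curve at half-maximal effect; 0% = DMSO wells and -100% = cell-free medium wells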
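Luminescent ATP read-out (CellTiter-Glo, 10 min at room temperature) after 48 h compound exposure at 37 °C gave viability of IDH1-knockdown HT-1080 cells. Activity was normalised to DMSO and cell-free wells, then fitted as concentration-response curves.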
uPA surface inh – cell surface uPA generation inhibition. Potency, µM (titrated, usually from 38.3 µM), for inactives: top-dose activity change, negative = inhibition, hits mostly inhibitors. AID 540303. cell surface uPA generation assay, qHTS. actives 0.31% (n = 330,000); active = well fitted inhibition curve with a large enough effect; inconclusive = small, poorly fitted or top-dose-only effect; inactive = no such curve, though single readings can be large or run the other way; tested in mouse RAW 264.7 cells; also: potency is read from the fitted curve at half-maximal effect; nearly all actives have a fitted effect of over 55% in size
HT1080-NT tox – kills 2HG-producing HT-1080-NT fibrosarcoma cells. HT-1080-NT fibrosarcoma viability, CellTiter-Glo ATP luminescence, 48 h. Potency, µM (series often up to 46.1 µM), without a hit: at the highest dose activity, negative = less viability, usual class: cytotoxic. actives 1.6% (n = 360,000). AID 686970;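 also: NT is the 2HG producing partner of a matched IDH1 knockdown line; potency is read from the fitted curve at half-maximal effect; 0% = DMSO-treated cells and -100% = media-only wells without cells; nearly all actives have a fitted effect of over 55% in size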
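A 48-hour cytotoxicity screen used HT-1080-NT cells plated 2 hours before compound delivery. ATP-based CellTiter-Glo luminescence measured viability, normalized to DMSO and no-cell controls.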
TDP1 cell noCPT – qHTS for Inhibitors of human tyrosyl-DNA phosphodiesterase 1 (TDP1): qHTS in cells in absence of CPT | DT40 Tdp1-/- hTDP1 cells, no CPT, ATP luminescence, 48 h | Potency, µM (series often up to 46.2 µM), for the others: at the top dose activity change, negative = growth inhibition, actives largely listed as inhibitors | actives 15% (n = 420,000); also: potency is read from the fitted curve at half-maximal effect; nearly all actives have a fitted effect of over 55% in size
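Compound effects on proliferation are scored in DT40 Tdp1-/-;hTDP1 cells in the absence of CPT. ATP levels (CellTiter-Glo luminescence) are recorded after a ≥48 hr, 37 °C incubation.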
* marks the source's active call; other numbers are inactive results; i = inactive; ? = inconclusive; . = no result shown. Shown are actives, neighbours in structure and some others; about 19% of the full set was active somewhere. Unless noted, calls follow the shape of the dose curve; as a rule, active = well fitted curve in the direction sought with a large enough effect; inconclusive = small, poorly fitted or top-dose-only effect, or another doubt; inactive = no such curve, though single readings can be large; an effect the other way counts as inactive or inconclusive. Unless noted, % is scaled to controls: 0 for no effect and ±100 for the full control effect.

SMILES | IL1B secr inh | TDP1 cell CPT | HT1080 IDH1KD tx | uPA surface inh | HT1080-NT tox | TDP1 cell noCPT
CCc1cccc(CC)c1NC(=S)Nc1ccccc1 | -6 | ? | 11% | -1% | -1% | ?
Cc1cc(C(=O)NC2CCCCCC2)c2ccccc2n1 | 5 | -14% | -7% | 1% | -1% | -12%
Cc1ccccc1Nc1sc(C(=O)Nc2cccc(Cl)c2)c(N)c1C(N)=O | ? | 19% | -1% | 4% | -7% | 4%
O=P(OC1CCCCC1)(OC1CCCCC1)C(Nc1ccccc1)c1cccnc1 (stereo not given) | -72* | ? | -21% | 2% | -19% | 15µM*
Cc1ccc(Nc2c(-c3c[nH]c4ccccc34)nc3ccccn23)cc1 | . | 13µM* | . | . | . | 21µM*
Nc1c(Cl)ncnc1NCCc1ccc(O)cc1 | 7 | 13µM* | ? | -5% | ? | 5.8µM*
COC(=O)c1cc(NC(=O)c2ccccc2)c(=O)oc1C | -4 | 8% | -12% | -1% | -10% | -17%
C=CCc1cc(/C=C2/NC(=O)N(CC)C2=O)cc(OCC)c1OCc1ccc(C(=O)O)cc1 | ? | ? | -24% | 16% | -25% | ?
Cc1nc(-c2ccc(C(=O)Nc3ccc(F)cc3)cc2)cs1 | 32 | 14% | -3% | -12% | -22% | 5%
O=C(Cn1ncc2c3ccccc3n(Cc3ccc(Cl)cc3)c2c1=O)NC1CCCCCC1 | . | 3% | . | . | . | -20%
COc1ccccc1N1CCN(C(=O)c2ccc(Cl)c(S(=O)(=O)N3CCOCC3)c2)CC1 | -2 | 26µM* | -2% | -2% | 0% | ?
Cc1ccc(-c2cc(C(=O)NCc3ccco3)c3ccccc3n2)o1 | 9 | ? | -9% | -2% | -25% | ?
COc1ccc(C(=O)CNc2cccc(F)c2)cc1 | -12 | -15% | 9% | -1% | 8% | -11%
O=C(NCCN1CCOCC1)c1cnn(-c2nccc(-c3cc4ccccc4o3)n2)c1C1CC1 | . | 18µM* | . | . | . | ?
COc1ccccc1Nc1nn2c(=O)c3ccc(C(=O)NCCCOC(C)C)cc3nc2s1 | . | 5.2µM* | . | . | . | 4.1µM*
COc1ccc(-c2ccccc2)cc1NC(=O)C1(C)CCN1C(=O)C(C)C (stereo not given) | -17 | ? | 12% | . | -10% | -52%
Cc1ccc(C)c(NC(=O)c2ccc(CN3CC(=O)N4CCCCC4C3=O)cc2)c1 (stereo not given) | . | 16µM* | . | . | . | 16µM*
COc1ccccc1N1CCN(c2c3c(nc4nncn24)CCC3)CC1 | . | -1% | . | . | . | 4%
COc1cc(-c2nnc(SCC(=O)Oc3ccccc3Cl)o2)cc(OC)c1OC | . | -4% | . | . | . | -4%
CC(=O)c1ccc(NC(=O)CN2CCCCCC2)cc1 | -15 | -8% | 0% | 1% | 21% | -37%
CC(OC(=O)c1ccccc1Nc1ccc(SC(F)F)cc1)C(N)=O (stereo not given) | -75* | ? | -13% | -20% | -1% | ?
COc1ccccc1NC(=O)CN1CCN(c2ccccc2F)CC1 | -9 | 21µM* | -1% | 1% | 2% | ?
N#Cc1ccc(COC(=O)CCc2c[nH]c3ccccc23)cc1 | -6 | -7% | 11% | -3% | 8% | 20%
COc1cc(CNC(=O)c2cc(-c3cc(Cl)ccc3C)n[nH]2)cc(OC)c1 | -23 | 26µM* | -11% | . | -19% | ?
COc1ccc(CN2CCC(n3nccc3NC(=O)c3cccc(F)c3)CC2)cc1O | 0 | -24% | -4% | -18% | -7% | -3%
SMILES | IL1B secr inh | TDP1 cell CPT | HT1080 IDH1KD tx | uPA surface inh | HT1080-NT tox | TDP1 cell noCPT
Cc1ccc(N(CC(=O)N2CCN(c3cc(Cl)ccc3C)CC2)S(=O)(=O)c2c(C)noc2C)cc1 | . | 21µM* | . | . | . | 9.2µM*
O=C(Nc1nc(-c2ccc3c(c2)OCCO3)cs1)C1CC(=O)N(c2ccc3c(c2)OCCO3)C1 (stereo not given) | . | 11µM* | . | . | . | ?
Cc1cc(NC(=O)OC(C)(C)C)c(-n2nnnc2C(C(=O)c2ccccc2)N2CCOCC2)cc1C (stereo not given) | 16 | -22% | 11% | . | 14% | -29%
CCNC(=O)C[C@@H]1CC[C@@H]2NC[C@@H](O)COC[C@H]2O1 | 9 | -3% | 24% | . | 16% | -1%
CCOc1ccccc1Nc1sc(C(=O)c2ccccc2)c(N)c1C(=O)Nc1ccc(F)cc1 | . | ? | . | . | . | 13µM*
CC(=O)Nc1ccc(/C=C/c2nc3ccccc3s2)cc1 | . | ? | . | . | . | 11µM*
O=c1[nH]c(C2CCN(S(=O)(=O)c3ccc(C(F)(F)F)cc3)CC2)nc2c1nnn2Cc1ccccc1 | -71* | ? | 0% | -3% | -5% | ?
COc1cc2nc(SCC(=O)NCc3ccco3)n(Cc3ccc(Cl)cc3)c(=O)c2cc1OC | 39 | ? | -1% | . | 0% | -4%
COc1ccc(Nc2cc(C(=O)NCCCN3CCOCC3)c3ccccc3n2)c(OC)c1 | -2 | -4% | -6% | 1% | -11% | -25%
CCCc1nc2ccccc2c(=O)n1/N=C/c1ccccc1O | 36 | ? | ? | -10% | ? | -22%
Cc1ccccc1C(=O)Nc1c(C)nc2ccccn2c1=O | . | -18% | . | . | . | 0%
CCOC(=O)N1CCN(C(=O)CCN2C(=O)/C(=C\c3cccc(OC)c3)SC2=S)CC1 | 9 | -96% | 10% | -1% | 11% | 15µM*
Cc1ccc(NC(=O)c2sc3nc(-c4ccc(F)cc4)cn3c2C)c(C)c1 | . | -21% | . | . | . | ?
O=C(c1cccc(Cl)c1)N1CCC(N2CCC(C(=O)N3CCCC3)CC2)CC1 | 15 | -19% | 14% | 7% | 5% | 14%
O=c1cc(-c2ccncc2)oc2c1ccc1ccccc12 | -83* | ? | -4% | 6% | -18% | 23µM*
O=C(Nc1cc(-c2nc3ncccc3o2)ccc1Cl)c1cccs1 | i | ? | -14% | -1% | -12% | 21µM*
